PubChem BioAssay
Activity calls are given as the source filed them.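 The calls were made as follows, unless noted: active = fluorescence slope higher than the sample average by over 3 SD (cut at about -0.22 in these data, passing the limit was not always enough); inactive = the rest.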

Assays:
[1] = inhibitors of TNFa-induced NFkB p65 translocation, primary screen, imaging, HUVEC, MLSMR starter and 10KST1 sets (AID 438;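 active = inhibition above 20% together with a positive visual image hit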;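 also: compound added about 3h40 before a 20 min TNFalpha stimulation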;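 as to inhibition: signal is the nuclear over cytoplasmic p65 intensity ratio per well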); conditions: HUVEC TNFa-induced p65 nuclear translocation; cell count: measured here: nuclei count (cytotoxicity indicator), at 2.08 µM; inhibition: at 2 µM, stronger effect = higher value, 0% TNFa-plus-vehicle, 100% no-TNFa wells
[2] = inhibitors of mutant huntingtin aggregation, primary screen, imaging, exon1htt(103Q)mCFP cells, high-content imaging (AID 483;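 active = visual image review flags a hit and inhibition of aggregation exceeds 20%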;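 also: compound exposure lasted 3 days before fixation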;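 as to nuclei count: percent of the per-plate median nuclei count of sample wells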); conditions: exon1htt(103Q)mCFP cell line, aggregate imaging, at 2 µM; inhibition of aggregation: stronger effect = higher value; nuclei count: measured here: cell count, toxicity
[3] = inhibitors of E-selectin induction by TNFa, primary screen, imaging, HUVEC, immunofluorescence, MLSMR starter and 10KST1 sets (AID 487;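 active = visually confirmed hit in the image check and inhibition above 20%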;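 as to inhibition: signal is fraction of cell area covered by stained E-selectin grains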;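 as to nuclei count: 100% = median nuclei count of all wells on the same plate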); conditions: HUVEC TNFalpha-induced E-selectin immunofluorescence imaging, at 2 µM; inhibition: stronger effect = higher value; nuclei count: measured here: cell number, toxicity
[4] = target: Voltage-gated potassium channel subunit beta-2 (Rattus norvegicus) (UniProt P62483); experiment: KvBeta enzyme negative modulators, primary screen, biochemical, NADPH fluorescence (AID 622); conditions: recombinant KvBeta, 4-cyanobenzaldehyde reduction, at 10 µM, stronger effect = higher value;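 also: slope of raw intensity against log time taken from 70 to 1610 s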
[5] = target: Voltage-gated potassium channel subunit beta-2 (Rattus norvegicus) (UniProt P62483); experiment: KvBeta positive modulators, primary screen, biochemical, NADPH fluorescence (AID 623;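 active = NADPH fluorescence slope more negative than the mean of all samples by about 3 SD, 99.7% confidence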;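 also: fluorescence intensity change per second fitted from 20 to 320 s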); conditions: Recombinant KvBeta, NADPH fluorescence decrease slope, 10 min; at 10 µM; stronger effect = lower value
[6] = target: Alpha-2C adrenergic receptor (Homo sapiens) (UniProt P18825); experiment: modulators of alpha2C/GIRK thallium flux, primary screen, cell-based, HEK293 alpha2C/GIRK1/2 (AID 624;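 active = fluorescence slope after compound addition differing from the mean of all screened samples at 99.7% confidence, in either direction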;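 also: slope of fluorescence ratio to pre-addition baseline per second over 15 to 24 s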); conditions: thallium flux BTC fluorescence, at 10 µM, actives lie on both sides
[7] = inhibitors of Sendai virus-induced IRF3 signaling, primary screen, TLR/RLR signaling modifier project, cell-based, Sendai virus stimulus, luciferase, 10K MLSCN set (AID 602276;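 active = inhibition at or above 50% at 10 µM; inactive = inhibition below 50%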;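 also: firefly luciferase from ISG56 promoter only with Renilla not read in this screen; 0% = Sendai virus plus DMSO and 100% = medium plus DMSO without virus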); conditions: HEK293 RL24 IRF3 luciferase reporter, at 10 µM, stronger effect = higher value
[8] = inhibitors of poly I:C-induced TLR3 signaling, primary screen, cell-based, poly I:C stimulus, luciferase, 10K MLSCN set (AID 602277;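 active = inhibition of the reporter signal at or above 50%; inactive = inhibition below 50%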); conditions: HEK293-TLR3 RL24 IRF3 luciferase reporter, at 10 µM, stronger effect = higher value

Sequence of Voltage-gated potassium channel subunit beta-2 (Rattus norvegicus) (P62483 whole entry, looked up): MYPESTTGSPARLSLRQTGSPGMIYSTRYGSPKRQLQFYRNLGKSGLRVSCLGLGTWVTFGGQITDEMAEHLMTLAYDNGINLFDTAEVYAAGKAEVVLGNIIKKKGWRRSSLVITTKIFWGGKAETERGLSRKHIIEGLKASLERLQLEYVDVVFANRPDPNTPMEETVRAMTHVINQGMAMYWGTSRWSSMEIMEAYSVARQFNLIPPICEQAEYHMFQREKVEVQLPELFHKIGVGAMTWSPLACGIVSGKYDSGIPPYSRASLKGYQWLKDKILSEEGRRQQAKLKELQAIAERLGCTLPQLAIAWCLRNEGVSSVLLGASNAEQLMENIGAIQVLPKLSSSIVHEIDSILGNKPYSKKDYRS
Sequence of Alpha-2C adrenergic receptor (Homo sapiens) (P18825 whole entry, looked up): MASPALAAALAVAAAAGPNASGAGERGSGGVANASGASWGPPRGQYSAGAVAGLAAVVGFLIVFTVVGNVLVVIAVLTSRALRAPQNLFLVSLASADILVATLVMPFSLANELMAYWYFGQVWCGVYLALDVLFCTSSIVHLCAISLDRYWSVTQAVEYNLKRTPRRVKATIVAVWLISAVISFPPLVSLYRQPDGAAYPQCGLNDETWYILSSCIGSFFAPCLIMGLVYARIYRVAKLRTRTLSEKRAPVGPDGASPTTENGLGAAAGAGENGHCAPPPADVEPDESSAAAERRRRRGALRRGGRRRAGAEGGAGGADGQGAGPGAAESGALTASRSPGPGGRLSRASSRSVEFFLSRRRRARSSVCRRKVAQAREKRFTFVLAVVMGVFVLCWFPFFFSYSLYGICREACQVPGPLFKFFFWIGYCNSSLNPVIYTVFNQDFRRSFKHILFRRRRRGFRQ

SMILES	cell count [1]	inhibition [1]	inhibition of aggregation [2]	nuclei count [2] [%]	inhibition [3]	nuclei count [3] [%]	fluorescence slope [4]	NADPH fluorescence slope [5]	slope [6]	inhibition [7]	inhibition [8]
COc1ccccc1N1CCN(Cc2nnnn2CCc2ccccc2)CC1	497	-3.1% (inactive)	2% (inactive)	99.9	-42.8% (inactive)	92	-0.565 (inactive)	8e-05 (inactive)	0.00514 (inactive)	-6.87% (inactive)	0.354% (inactive)
COc1ccccc1OCC(=O)Nc1ccc(S(=O)(=O)Nc2nc(C)cc(C)n2)cc1	376	0% (inactive)	-13.8% (inactive)	102	-84% (inactive)	121	-0.335 (inactive)	-6.1e-05 (inactive)	0.00524 (inactive)	11.5% (inactive)	17.1% (inactive)
COc1cccc(-c2nnc(SCC(=O)N3CCCc4ccccc43)o2)c1	642	3.6% (inactive)	-6.3% (inactive)	100	-56.4% (inactive)	109	-0.378 (inactive)	-5e-05 (inactive)	0.00375 (inactive)	5.85% (inactive)	26.1% (inactive)
COc1ccc(NS(=O)(=O)c2coc(C(N)=O)c2)cc1Cl	734	-6.3% (inactive)	24% (inactive)	86.4	-27.2% (inactive)	116	-0.605 (inactive)	1.2e-05 (inactive)	0.00632 (inactive)	6.28% (inactive)	29.4% (inactive)
CC(=O)N1CCN(S(=O)(=O)c2ccc(S(=O)(=O)NCC(C)C)cc2)CC1	641	1.6% (inactive)	5.2% (inactive)	102	-10.2% (inactive)	110	-0.399 (inactive)	-3.9e-05 (inactive)	0.00517 (inactive)	14.8% (inactive)	12.6% (inactive)
CCOc1ccc(N(CC(=O)Nc2ccc(F)c(F)c2)S(=O)(=O)c2c(C)noc2C)cc1	758	-0.6% (inactive)	25.8% (inactive)	130	-35.5% (inactive)	109	-0.521 (inactive)	-4.9e-05 (inactive)	0.00774 (inactive)	13% (inactive)	30.3% (inactive)
Cn1cccc1Cc1nnc(SCC(N)=O)n1-c1ccc(F)cc1	845	4.6% (inactive)	15.1% (inactive)	102	-106% (inactive)	125	-0.569 (inactive)	-3.1e-05 (inactive)	0.00615 (inactive)	10.4% (inactive)	24.3% (inactive)
CN(CC(=O)Nc1ccc(F)c(Cl)c1)S(=O)(=O)c1cccc2nsnc12	615	-19.8% (inactive)	5.8% (inactive)	64.7	-18.3% (inactive)	108	-0.34 (inactive)	-3.5e-05 (inactive)	0.00478 (inactive)	-14.7% (inactive)	98.7% (active)
Cc1c(Cl)cccc1NC(=O)CCN1CCCCC1	329	-1.3% (inactive)	-7.5% (inactive)	112	-67.3% (inactive)	133	-0.514 (inactive)	3e-05 (inactive)	0.00469 (inactive)	17.5% (inactive)	20% (inactive)
COC(=O)c1cc2ccsc2n1CC(=O)N(C)c1ccccc1	623	-15.1% (inactive)	-8.1% (inactive)	117	-29.3% (inactive)	92.2	-0.261 (inactive)	4.1e-06 (inactive)	0.00481 (inactive)	13.3% (inactive)	22.7% (inactive)
O=c1/c(=C/c2ccco2)sc2nc(-c3ccccc3Br)nn12	343	0.2% (inactive)	14.2% (inactive)	107	-34.7% (inactive)	118	-0.585 (inactive)	-2.3e-05 (inactive)	0.00315 (inactive)	16.2% (inactive)	18.1% (inactive)
CC(=O)c1ccc(NC(=O)CCc2c(C)nc3ncnn3c2C)cc1	363	0% (inactive)	11.4% (inactive)	103	-31.1% (inactive)	113	-0.498 (inactive)	-2.9e-05 (inactive)	0.00573 (inactive)	-9.29% (inactive)	-11.6% (inactive)
O=C1CC(c2ccsc2)c2cc3c(cc2N1)OCCO3 (centres undefined)	623	0% (inactive)	-4.2% (inactive)	87.6	-78.5% (inactive)	129	-0.556 (inactive)	-2.5e-05 (inactive)	0.0063 (inactive)	1.12% (inactive)	21.1% (inactive)
COC(=O)C1=C(C)NC(C)=C(C(=O)OC)C1C(=O)OC1CCCCC1=O (centres undefined)	487	8.7% (inactive)	32.7% (inactive)	87.8	61.1% (active)	80.2	-0.425 (inactive)	-3.3e-06 (inactive)	0.00528 (inactive)	1.65% (inactive)	27.7% (inactive)
